Activity calls are given as the source filed them. The calls were made as follows: active = hit-call score of the fitted dose curve at least 0.9, where 1 is the maximum; inactive = score below 0.9.
assay: CCTE_Harrill_HTTr_Apoptosis_MCF7: CCTE's 6-hour Apoptosis Assessment for the High-Throughput Transcriptomics (HTTr) Platform, in MCF-7 cells cultured in DMEM + 10% fetal bovine serum, Harrill Lab (AID 2284011)
Text: This is a cell-based assay that evaluates apoptosis using high content imaging to evaluate activation of caspase-3/7 using the CellEvent Caspase 3/7 Green detection reagent in 384-well format.One of seven assay components measured from the CCTE_Harrill_HTTr_Apoptosis assay. This was part of a full screening experiment. This is a cell-based assay that evaluates apoptosis in MCF-7 cells cultured in DMEM + 10% fetal bovine serum. High content imaging is used to evaluate activation of caspase-3/7 using the CellEvent Caspase 3/7 Green detection reagent. Measurements are taken at 6 hours after chemical dosing in 384-well format.The assay component endpoint CCTE_Harrill_HTTr_Apoptosis_MCF7 was analyzed with bidirectional fitting relation to DMSO as the negative control and baseline of activity. Using a type of viability reporter, gain-of-signal activity can be used to evaluate activation of caspase-3/7 using the CellEvent Caspase 3/7 Green detection reagent to understand changes in apoptosis. To generalize the intended target to other relatable targets, this assay endpoint is annotated to cell cycle, where the subfamily is apoptosis.
Chemicals were tested in MCF7 cells in an eight point dilution series with a six hour exposure duration.

Compound	outcome
CCC(C)(NC(=O)c1cc(Cl)c(C)c(Cl)c1)C(=O)CCl (stereo not given)	inactive
N#Cc1c(Cl)c(Cl)c(Cl)c(C#N)c1Cl	inactive
CCCN(CCC)c1c([N+](=O)[O-])cc(C(F)(F)F)cc1[N+](=O)[O-]	inactive
COP(=S)(OC)Oc1ccc([N+](=O)[O-])cc1	inactive
Oc1cc(Cl)ccc1Oc1ccc(Cl)cc1Cl	inactive
Clc1ccccc1-c1nnc(-c2ccccc2Cl)nn1	inactive
O=C(O)C(F)(F)C(F)(F)C(F)(F)C(F)(F)C(F)(F)C(F)(F)C(F)(F)F	inactive
CC1(C)C(C=C(Cl)Cl)C1C(=O)OC(C#N)c1ccc(F)c(Oc2ccccc2)c1 (stereo not given)	inactive
ClC1C(Cl)C(Cl)C(Cl)C(Cl)C1Cl (stereo not given)	inactive
CC(C)OC(=O)Nc1cccc(Cl)c1	inactive
O=C(O)COc1ccc(Cl)cc1Cl	inactive
O=S(=O)(O)C(F)(F)C(F)(F)C(F)(F)C(F)(F)C(F)(F)C(F)(F)C(F)(F)C(F)(F)F	inactive
CC[C@H](C)[C@H]1O[C@]2(C=C[C@@H]1C)C[C@@H]1C[C@@H](C/C=C(\C)[C@@H](O[C@H]3C[C@H](OC)[C@@H](O[C@H]4C[C@H](OC)[C@@H](O)[C@H](C)O4)[C@H](C)O3)[C@@H](C)/C=C/C=C3\CO[C@@H]4[C@H](O)C(C)=C[C@@H](C(=O)O1)[C@]34O)O2 (tested in a mixture with another compound)	inactive
O=C(NC(=O)c1c(F)cccc1F)Nc1ccc(OC(F)(F)C(F)OC(F)(F)F)c(Cl)c1 (stereo not given)	inactive
CNC(=O)/C=C(\C)OP(=O)(OC)OC	inactive
CN1CSC(=S)N(C)C1	inactive
CNC(=O)Oc1cccc(N=CN(C)C)c1	inactive
C#CCN1C(=O)COc2cc(F)c(N3C(=O)C4=C(CCCC4)C3=O)cc21	inactive
CC1(c2ccc(Oc3ccccc3)cc2)OC(=O)N(Nc2ccccc2)C1=O (stereo not given)	inactive
C[C@H]1[C@H](c2ccc(Cl)cc2)SC(=O)N1C(=O)NC1CCCCC1	inactive

Compound	outcome
CCN(CC)C(=O)SCc1ccc(Cl)cc1	inactive
CNC(=O)CSP(=S)(OC)OC	inactive
CCOC1Oc2ccc(OS(C)(=O)=O)cc2C1(C)C (stereo not given)	inactive
CCC(C)Nc1c([N+](=O)[O-])cc(C(C)(C)C)cc1[N+](=O)[O-] (stereo not given)	inactive
COc1nn(CSP(=S)(OC)OC)c(=O)s1	inactive
O=C1c2ccccc2C(=O)N1SC(Cl)(Cl)Cl	inactive
O=[N+]([O-])/N=C1\NCCN1Cc1ccc(Cl)nc1	inactive
N#CN	inactive
CCCN(CCOc1c(Cl)cc(Cl)cc1Cl)C(=O)n1ccnc1	inactive
Cc1[nH]c(=O)n(C(C)(C)C)c(=O)c1Cl	inactive
O=S1OCC2C(CO1)C1(Cl)C(Cl)=C(Cl)C2(Cl)C1(Cl)Cl (stereo not given)	inactive
CCc1ccc(C(=O)NN(C(=O)c2cc(C)cc(C)c2)C(C)(C)C)cc1	inactive
CCOCN(C(=O)CCl)c1c(C)cccc1CC	inactive
O=C(Nc1ccccc1)Nc1cnns1	inactive
CC(C)N(C(=O)COc1nnc(C(F)(F)F)s1)c1ccc(F)cc1	inactive
Oc1ccc(Cl)cc1Cc1ccccc1	inactive
CC(C)(C)C(O)C(Oc1ccc(Cl)cc1)n1cncn1 (stereo not given)	inactive
COP(=O)(OC)OC=C(Cl)Cl	inactive
O=C(O)CCCOc1ccc(Cl)cc1Cl	inactive
CNC(=O)Oc1ccccc1OC(C)C	inactive
